Laboratory results published in PubChem BioAssay AID1076 (NMMLSC, 2008).
The source made the active and inactive calls.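 Rule for the calls: active = cell event count below 40, meaning activity score above 60 where score is 100 minus count; inactive = the rest.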

Experiment: cytotoxicity in LNCaP prostate cells – cell-based, cell event count, single point, cytotoxicity control for prostate differentiation activator project, confirmation (AID 1076);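 note: counts scatter-gated live cells after medium removal discards detached dead cells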
Details: LNCaP cell loss, flow cytometry event count, 4 d, stronger effect = lower value

Structure (SMILES) | cell event count (at 100 µM) | cell event count (event count, at 10 µM)
COC(=O)CN1CCN(C(=O)c2ccc(F)cc2)c2ccccc2C1 | 112 (inactive) | 157
COc1ccc(CCNC(=O)C2CCN(Cc3nc(-c4cccc(Cl)c4)oc3C)CC2)cc1OC | 85 (inactive) | 338
COc1ccc(-c2cc(C(F)(F)F)nc(N3CCN(C)CC3)n2)cc1 | 4 (inactive) | 102
CCC(CC)C(=O)Nc1cccc(C(=O)NCc2ccco2)c1 | 220 (inactive) | 155
Cc1ccc2c(c1)NC(=O)C(CC(=O)NCCCN1CCN(c3cc(C)ccc3C)CC1)O2 (centres undefined) | 113 (inactive) | 152
CC1(C)CC(=O)c2cc(OCC(=O)NCCCN3CCN(c4ccccc4F)CC3)ccc2O1 | 11 (inactive) | 141
COc1cccc(-c2cc(C(=O)N3CCN(C(c4ccccc4)c4ccccc4)CC3)no2)c1 | 440 (inactive) | 402
Cc1ccccc1-c1nc(CN2CCC(C(=O)NCC3CCCO3)CC2)c(C)o1 (centres undefined) | 71 (inactive) | 139
CC(=O)Nc1cc(C(=O)N2CCOCC2)ccc1S(=O)(=O)c1ccc(C)cc1 | 272 (inactive) | 300
Cc1nc2nc(C)c(CCC(=O)NCCCN3CCN(c4cccc(Cl)c4)CC3)c(C)n2n1 | 43 (inactive) | 61
Cn1cc(CNC(=O)C2c3ccccc3Oc3ccccc32)cn1 | 465 (inactive) | 217
O=C(CCNC(=O)Cn1ccc2ccccc2c1=O)NCCCN1CCN(c2ccccc2F)CC1 | 112 (inactive) | 126
COc1ccc(CCN2CCC(Nc3nc4ccccc4n3Cc3ccc(F)cc3)CC2)cc1 | 11 (inactive) | 728
Cc1ccccc1-c1nc(CN2CCC(C(=O)NCCC3=CCCCC3)CC2)c(C)o1 | 11 (inactive) | 93.5
Cc1ccccc1-c1nc(CN2CCC(C(=O)N3CCC(C(N)=O)CC3)CC2)c(C)o1 | 150 (inactive) | 83.5
N#CC1=C(N)OC2=C(C(=O)CCC2)C1c1ccc(OC(=O)N2CCOCC2)cc1 (centres undefined) | 293 (inactive) | 223
CCn1c(SCC(=O)Nc2ccccc2F)nc2c(c1=O)SC(C)C2 (centres undefined) | 75 (inactive) | 70.5
O=C(NCCCN1CCN(c2ccccc2F)CC1)C1CCC(=O)N1C1CCCCC1 (centres undefined) | 388 (inactive) | 282
COC(=O)Nc1sc2c(c1C(N)=O)CCCCCC2 | 80 (inactive) | 202

Structure (SMILES) | cell event count (at 100 µM) | cell event count (event count, at 10 µM)
COc1ccc(CC(=O)Nc2ccc(-c3nnc(-c4ccc(C)cc4)o3)cc2)cc1 | 24 (inactive) | 112
CCN(CC)CCCNC(=O)c1cc(-c2ccc(Cl)c(Cl)c2)on1 | 22 (inactive) | 165
CCOc1ccc(NC(=O)COc2nsnc2N2CCCCC2)cc1 | 23 (active) | 63.5
Cc1cc(NC(=O)c2noc3c2CCc2ccccc2-3)n(-c2ccccc2)n1 | 146 (inactive) | 367
CN(CC(=O)Nc1ccc2c(c1)OCCO2)S(=O)(=O)c1cccc2cccnc12 | 95 (inactive) | 156
N#CC(C(=O)c1ccco1)c1ccccn1 (centres undefined) | 40 (active) | 40.5
O=C(NCCCN1CCOCC1)c1cc2c(s1)CSC2 | 191 (inactive) | 52.5
CCOC(=O)c1cc2c(=O)n3ccccc3nc2n(CCCOC)c1=NC(=O)c1cccnc1 | 223 (inactive) | 144
O=S1(=O)C=C(Sc2nc3ccccc3s2)c2ccccc21 | 39 (active) | 44
Cc1ccc(NC(=O)CCNS(=O)(=O)c2ccc3c(c2)oc(=O)n3C)c(C)c1 | 350 (inactive) | 129
c1cncc(-c2nc3ccccc3o2)c1 | 49 (inactive) | 89.5
Cc1cccc(-c2nc(CN3CCCC(C(=O)NC4CCCC4)C3)c(C)o2)c1 (centres undefined) | 29 (inactive) | 328
COc1ccc2cc3cc(C(=O)Nc4ccccc4N4CCN(C)CC4)oc3nc2c1 | 41 (inactive) | 334
COC(=O)C1=C(C)N=c2s/c(=C/c3cccs3)c(=O)n2C1c1cccs1 (centres undefined) | 125 (inactive) | 320
Cc1oc(-c2ccc(Cl)cc2)nc1CN1CCCC(C(=O)NCCCN2CCOCC2)C1 (centres undefined) | 42 (inactive) | 182
CCOC(=O)N1CCN(C(=O)CN(c2cccc(C(F)(F)F)c2)S(=O)(=O)c2ccccc2)CC1 | 137 (inactive) | 395
Cn1c(C(=O)NCCCN2CCN(c3ccccc3F)CC2)cc2c(=O)[nH]c3ccccc3c21 | 3 (inactive) | 93
O=C(Cn1cc2c(n1)CCCC2)NCCCN1CCN(c2ccccc2F)CC1 | 94 (inactive) | 102
